# NOMO-1 viab: STK33 inhibitor candidate reducing NOMO-1 cell viability; 7.5% of 37,000 active; inhibition, % (concentration not given with the values); NOMO-1 AML viability, CellTiter-Glo luminescence, 72 h; AID 2330; in the data active = inhibition above about 80%; inconclusive = no clear call, values can overlap the other calls
# PD-1 reversal: reversal of PD-1 mediated T-cell inhibition | activation, % (no concentration beside the values) | 29,000 tested, under 10 active | primary human CD4 T cells, PD-L1 beads, CellTiter-Glo 96 h; call rule not given here;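 also: 0% = median vehicle wells and 100% = positive control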
# STK33 inh: human STK33 kinase inhibition; Q9BYT3; ADP-Glo luminescence, MBP substrate; inhibition, % at 12.5 µM; 0.44% of 27,000 active; AID 2322; in the data active = inhibition above about 20%; inconclusive = no clear call, values can overlap the other calls
# Target sequence (Q9BYT3 whole entry, looked up): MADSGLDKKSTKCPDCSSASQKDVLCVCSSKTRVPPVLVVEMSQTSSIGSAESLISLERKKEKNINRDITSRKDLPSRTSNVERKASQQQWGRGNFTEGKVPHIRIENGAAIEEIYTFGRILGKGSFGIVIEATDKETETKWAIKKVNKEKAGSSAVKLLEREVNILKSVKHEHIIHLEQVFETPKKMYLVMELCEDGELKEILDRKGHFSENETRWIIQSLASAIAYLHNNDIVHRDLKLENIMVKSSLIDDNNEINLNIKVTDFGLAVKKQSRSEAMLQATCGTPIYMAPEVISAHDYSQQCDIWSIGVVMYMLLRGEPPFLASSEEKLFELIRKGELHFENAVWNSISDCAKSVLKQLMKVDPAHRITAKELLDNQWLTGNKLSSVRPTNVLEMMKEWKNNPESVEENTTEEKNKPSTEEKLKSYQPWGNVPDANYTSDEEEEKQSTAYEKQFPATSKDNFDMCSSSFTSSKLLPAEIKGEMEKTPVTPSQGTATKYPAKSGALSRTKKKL
# * = called active by the depositor; ? = inconclusive; nt = not tested or not shown. Only a selection was taken, and hits are over-represented in it overall.
SMILES,NOMO-1 viab,PD-1 reversal,STK33 inh
C[C@H]1CN([C@@H](C)CO)C(=O)c2cccc(NC(=O)Nc3ccc(F)cc3)c2O[C@H]1CN(C)Cc1ccc(C(=O)Nc2ccccc2N)cc1,127*,-5,nt
COc1ccc(NC(=O)Nc2cccc3c2O[C@H](CN(C)Cc2ccccc2)[C@H](C)CN([C@@H](C)CO)C3=O)cc1,33,2,nt
C[C@H](CO)N1C[C@H](C)[C@H](CN(C)S(=O)(=O)c2cn(C)cn2)Oc2ccc(NC(=O)CCN3CCOCC3)cc2C1=O,0,1,nt
O=[N+]([O-])c1ccc(O)c(C(c2c[nH]c3ccccc23)c2c[nH]c3ccccc23)c1,16,1,-3
C[C@@H]1CN([C@@H](C)CO)C(=O)c2cc(NC(=O)Nc3ccc(C(F)(F)F)cc3)ccc2O[C@@H]1CN(C)Cc1ccc(C(=O)O)cc1,6,3,-2
COc1ccc(S(=O)(=O)Nc2cccc3c2O[C@H](CN(C)Cc2ccc(C(=O)Nc4ccccc4N)cc2)[C@H](C)CN([C@H](C)CO)C3=O)cc1,128*,-1,nt
Cc1[nH]c2ccccc2c1C(=O)CSc1nc2sc(C)c(C)c2c(=O)n1-c1ccccc1,100*,-1,1
O=C(c1ccccc1Cl)n1nc(-c2ccccc2)nc1NCc1ccco1,-3,1,5
CCc1ccc(OCC(=O)Nc2ccccc2C(=O)OC)c(Br)c1,-26,2,1
C[C@@H]1CN([C@H](C)CO)C(=O)c2cccc(NS(=O)(=O)c3ccc(Cl)cc3)c2O[C@H]1CN(C)S(=O)(=O)c1cccs1,6,-4,nt
C[C@H]1CN([C@@H](C)CO)C(=O)Cc2cc(NC(=O)Cc3ccccc3)ccc2O[C@H]1CN(C)Cc1ccc(Oc2ccccc2)cc1,59,-2,1
C[C@H](CO)N1C[C@H](C)[C@H](CN(C)C(=O)NC2CCCCC2)Oc2ccc(NC(=O)C3CC3)cc2CC1=O,0,0,0
C[C@@H]1CN([C@@H](C)CO)C(=O)Cc2cc(NS(=O)(=O)c3ccc(Cl)cc3)ccc2O[C@@H]1CN(C)Cc1ccccc1,?,-2,-3
COc1ccc([Si](C)(C)[C@@H]2[C@@H](CCn3cc(CCO)nn3)O[C@]3(C(=O)N(Cc4ccc(N5CCC5=O)cc4)c4ccccc43)[C@H]2C)cc1,nt,nt,22*
CS(=O)(=O)N1CCN(c2ccccc2NC(=O)c2ccc(N3CCCCC3)c([N+](=O)[O-])c2)CC1,19,-1,3
CC1CC(=O)C2=C(CCC34OC23C(=O)c2cccc(O)c2C4O)C1 (stereo not given),100*,-2,-5
O=C1c2cccc3cccc(c23)C(=O)N1CCN1CCN(C(=S)Nc2cccc(S(=O)(=O)C(F)F)c2)CC1,-11,4,6
COc1ccc(S(=O)(=O)Nc2ccc3c(c2)CC(=O)N([C@@H](C)CO)C[C@H](C)[C@@H](CN(C)C(=O)NC(C)C)O3)cc1,-25,nt,2
C[C@H](CO)N1C[C@H](C)[C@H](CN(C)Cc2ccc(F)cc2)Oc2ncc(-c3cc4ccccc4o3)cc2C1=O,nt,nt,-1
CN(C)/C=C/C(=O)c1ccc2c(c1)CCO2,110*,0,nt
C[C@H](CO)N1C[C@H](C)[C@H](CN(C)S(=O)(=O)c2cccs2)Oc2ccc(NC(=O)C3CC3)cc2CC1=O,18,-1,-3
Cc1ccc(NC(=O)Cn2nc(-c3cccc([N+](=O)[O-])c3)c3ccccc3c2=O)c(C)c1,60,-9,2
C[C@H](CO)N1C[C@H](C)[C@H](CN(C)Cc2ccc(-c3ccccc3)cc2)Oc2ccc(NC(=O)Nc3ccccc3)cc2C1=O,-14,1,9
C[C@H]1CN([C@@H](C)CO)C(=O)c2cccc(N(C)C)c2O[C@@H]1CN(C)Cc1ccc(Cl)c(Cl)c1,45,-2,nt
O=[N+]([O-])c1ccc2nc(CSc3nc4ccccc4[nH]3)[nH]c2c1,27,nt,3
SMILES,NOMO-1 viab,PD-1 reversal,STK33 inh
O=C1CC(SCCc2nc3ccccc3[nH]2)C(=O)N1c1cccc(F)c1 (stereo not given),22,2,-4
C=C1C(=O)O[C@H]2C1[C@H](OC(=O)/C(=C/CO)COC(=O)/C(C)=C/CO)CC(=C)[C@@H]1CC(=O)[C@@H](C)[C@@H]12 (stereo not given in full),108*,-6,-1
C[C@H]1CN([C@@H](C)CO)C(=O)c2cccc(NS(C)(=O)=O)c2O[C@H]1CN(C)S(=O)(=O)c1cn(C)cn1,-11,nt,nt
C#CCOc1ccc(C(Nc2ccccn2)c2ccc3cccnc3c2O)cc1 (stereo not given),113*,nt,9
O=C(CC1(O)C(=O)N(Cc2ccc(Cl)c(Cl)c2)c2ccccc21)c1ccc2c(c1)OCCO2 (stereo not given),23,1,1
C=C(C(=O)O[C@H]1C/C=C(/C)C[C@H](O)[C@H]2[C@H](C)C(=O)O[C@@H]2/C=C\1C)[C@@H]1CCC(=C)[C@@H]2C[C@H](O[C@@H]3O[C@H](COC(=O)CC(=O)O)[C@@H](O)[C@H](O)[C@H]3O)C(=C)[C@@H]2C1,105*,-3,-4
O=C1NC(=S)N(S(=O)(=O)c2cccc3cccnc23)C1Cc1ccccc1 (stereo not given),-6,-1,1
O=C1N(CCS(=O)(=O)c2ccccc2)Cc2ccccc2[C@H]2OC(c3ccc(OCCCO)cc3)=N[C@@]12Cc1ccccc1,nt,nt,14
COc1ccc(S(=O)(=O)N(C)C[C@H]2OCCCC[C@@H](C)Oc3ccc(NC(=O)Nc4c(C)noc4C)cc3C(=O)N([C@H](C)CO)C[C@@H]2C)cc1,-6,-1,-2
CCn1c(SCC(=O)Nc2ccc(OC)c(Cl)c2)nnc1-c1ccc(C)cc1,21,-2,2
Cc1ccc(S(=O)(=O)N(C)C[C@@H]2Oc3ccc(NC(=O)Nc4ccc(F)cc4)cc3CC(=O)N([C@H](C)CO)C[C@@H]2C)cc1,127*,-1,-6
O=C1CC(NCc2cccnc2)C(=O)N1c1ccccc1 (stereo not given),3,nt,-1
C[C@@H]1CN([C@H](C)CO)C(=O)c2cccc(N(C)C)c2O[C@@H]1CN(C)Cc1ccc(Cl)c(Cl)c1,19,-2,nt
C[C@@H]1CN([C@@H](C)CO)C(=O)c2cc(NS(=O)(=O)c3ccccc3)ccc2O[C@@H]1CN(C)Cc1ccc(-c2ccccc2)cc1,115*,nt,nt
C[C@@H]1CN([C@@H](C)CO)C(=O)c2cccc(NC(=O)Nc3ccc(F)cc3)c2O[C@H]1CN(C)CC1CC1,53,nt,nt
CC(C)NC(=O)Nc1ccc2c(c1)CC(=O)N([C@@H](C)CO)C[C@@H](C)[C@@H](CN(C)C(=O)Nc1cccc3ccccc13)O2,1,0,-3
Cc1ccc(OCC(=O)Nc2sc(C)c(C)c2C(N)=O)cc1,30,nt,-5
CCCCn1c(Cc2ccccc2)nc2ccccc21,21,0,nt
C[C@@H]1CN([C@@H](C)CO)C(=O)c2cc(NC(=O)Nc3ccccc3)ccc2O[C@@H]1CN(C)Cc1ccc(-c2ccccc2)cc1,114*,-5,2
C/C=C(/C)C(=O)O[C@H]1CC(C)(C)C[C@H]2C3=CCC4[C@@]5(C)CC[C@H](O[C@@H]6O[C@H](C(=O)O)[C@@H](O[C@@H]7O[C@H](CO)[C@H](O)[C@H](O)[C@H]7O[C@@H]7O[C@H](CO)[C@@H](O)[C@H](O)[C@H]7O)[C@H](O)[C@H]6O[C@@H]6O[C@@H](C)[C@H](O)[C@@H](O)[C@H]6O)C(C)(C)C5CC[C@@]4(C)[C@]3(C)C[C@@H](O)[C@@]12CO (stereo not given in full),119*,-15,-9

# Source: PubChem BioAssay
